High-throughput results deposited in PubChem BioAssay by National Center for Advancing Translational Sciences (NCATS).
Shown are actives, neighbours in structure and some others; about 0.41% of the full set was active somewhere.
GAA glycogen mod: alters human alpha-glucosidase cleavage of glycogen | recombinant GAA, glycogen substrate, Amplex Red glucose oxidase fluorescence | Potency, µM (highest dose often 76.4 µM), most hits filed as inhibitors | hit rate 0.38% among 300,000 | AID 2100;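 also: the screen sought inhibitors and activators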
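Natural-substrate format: glycogen cleavage by 4 nM human enzyme, glucose read by Amplex Red coupling (Ex 573, Em 610 nm). Normalized to enzyme and no-enzyme controls.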
GAA inh: blocks human lysosomal alpha-glucosidase | P10253 | purified human GAA, 4-MU-alpha-glucoside fluorescence | Potency, µM (doses to about 76.9 µM), hits mostly inhibitors | hit rate 0.005% among 200,000
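qHTS format, compound range up to 77 uM. Human lysosomal enzyme at 4 nM, 400 uM 4-MU glucoside substrate, pH 5.0, 20 min room temperature; fluorescence after alkaline stop gives activity normalized to controls.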
N370S GC: N370S glucocerebrosidase modulation, Gaucher chaperone candidate | P04062 | N370S GC spleen homogenate, 4MU-glucoside fluorescence | Potency, µM (series often up to 59.4 µM), most hits filed as inhibitors | hit rate 0.092% among 330,000
GLA spleen mod: inhibitors or activators of human alpha-galactosidase in spleen homogenate; P06280; hit rate 0.008% among 240,000; AID 2107; Potency, µM (series often up to 80 µM), most hits filed as inhibitors; human spleen homogenate, 4MU-alpha-Gal fluorescence, 40 min
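Human spleen homogenate (1 ug) as enzyme source, 4-methylumbelliferyl-alpha-D-galactopyranoside 1 mM final, citrate/phosphate pH 5.0 with 0.01% Tween-20. Compounds 40 min at 37C, NaOH/glycine stop; fluorescence Ex 365/Em 440, Hill-fit AC50.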
GLA inh pH 4.5: alpha-galactosidase A (human) inhibition, pH 4.5 | purified enzyme, 4-MU-alpha-Gal fluorescence, pH 4.5 | activity change, negative = inhibition, % at 105 µM | 230,000 tested, under 10 active | AID 1467
GAA spleen mod: inhibitors or activators of human alpha-glucosidase in spleen homogenate; P10253; human spleen homogenate, 4-MU-alpha-glucoside fluorescence; Potency, µM (top dose mostly 79.9 µM), actives largely listed as inhibitors; hit rate 0.006% among 240,000; AID 2112
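Enzyme source: human spleen homogenate, 1 ug/well. Buffer 50 mM citric acid/K phosphate pH 5.0, 0.01% Tween-20. 4-MU-alpha-glucoside 1 mM; 37 C x 40 min; NaOH/glycine stop; fluorescence.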
Each line names hits and unclear results; the compound was inactive in the other large screens. Calls follow the shape of the dose curve; as a rule, active = well fitted curve in the direction sought with a large enough effect; inconclusive = small, poorly fitted or top-dose-only effect, or another doubt; inactive = no such curve, though single readings can be large; an effect the other way counts as inactive or inconclusive.

CC1(C)Cc2c(sc3ncn(N)c(=N)c23)CO1	none
O=c1[nH]ncc(N/N=C\c2ccc(O)cc2O)c1Cl	GAA glycogen mod 2.49µM
CCCCc1ccc(NC(=O)Nc2cccnc2)cc1	N370S GC 11µM (no result: GAA inh, GLA spleen mod, GLA inh pH 4.5, GAA spleen mod)
CC1(OC(=O)c2ccc(Cl)nc2)C(=O)C=c2cc(-c3ccsc3)ncc2=C1OC(=O)C1CCCC1 (configuration not stated)	none (no result: GAA glycogen mod, GAA inh)
CN(C(=O)N1CCN(S(=O)(=O)c2ccccc2)CC1)c1ccccc1	GAA inh 35.5µM (no result: N370S GC)
Cc1nc(Nc2ccc(S(N)(=O)=O)cc2)sc1-c1ccccc1	none (no result: GAA inh, GLA spleen mod, GLA inh pH 4.5, GAA spleen mod)
NC(=O)c1ccc(N2CCN(c3ccc(O)cc3)CC2)c([N+](=O)[O-])c1	GAA glycogen mod 5µM
CN1CCN(c2ccnc(-c3ccoc3)n2)CC1	none (no result: GAA glycogen mod, GAA inh, GLA inh pH 4.5)
C=CC[n+]1c(-c2ccc(OC)cc2)csc1NNC(=O)Nc1ccccc1	GAA glycogen mod 20µM
COCCCNC(=S)Nc1ccc(N2CCCCC2)cc1	GAA glycogen mod 14µM
CN1CCc2c(n(CC(O)CNCc3ccccc3)c3ccccc23)C1=O (configuration not stated)	GAA glycogen mod inconclusive
COc1ccc(C2=Nc3ccccc3OC2)cc1	GAA glycogen mod 25µM, GLA inh pH 4.5 inconclusive
CCOC(=O)CNC(=O)O[C@@H]1Cc2cc(OC)ccc2O[C@H]1c1cccc(OC)c1	none (no result: GAA glycogen mod, GAA inh)
CC1C(=O)NN=C1C(=O)N/N=C\c1ccc(O)cc1O (configuration not stated)	none
Oc1cc2c(cc1O)[C@@H]1c3ccc(O)c(O)c3OC[C@]1(O)C2	none (no result: GAA glycogen mod, GAA inh)
O=[N+]([O-])c1cc(Cl)ccc1N1CCN(c2ccccc2O)CC1	GAA glycogen mod 8.8µM
COc1ccc(Br)cc1S(=O)(=O)NNC(=O)c1c(C)nc2ccccn12	GAA glycogen mod 10µM
CN(C)c1cc(Cl)c2nonc2c1N	GAA glycogen mod 12.6µM (no result: GAA inh)
COc1ccc2[nH]cc(CCNc3nc(-c4cccnc4)nc4ccccc34)c2c1	N370S GC 12.6µM (no result: GAA glycogen mod, GAA inh, GLA inh pH 4.5)
CCC/C=C/C1C(=O)C2OC2C2(OCC(CC)(CC)CO2)C1CO (configuration not stated)	none (no result: GAA glycogen mod, GAA inh, GLA inh pH 4.5)
